Measured values taken from PubChem BioAssay AID1159580 (chemical genetic matrix, 2015).
Where “and” joins values, the source holds several entries; their conditions need not be identical. Equal values may be shown once. Among all 5,500 compounds or so, about 2,000 (36%) were called active. Roughly 18% stayed inconclusive and do not appear here. Cut-off read from the data, not from the text of the source: active = normalized growth mostly below about 0.91 (no sharp cut-off); inconclusive = no clear call, values can overlap the other calls; inactive = mostly above about 0.92. This is one part of the list.

Assay: chemical genetic growth profiling, strain panel (AID 1159580);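 note: tested at 20 µM; growth read once vehicle control cultures reached saturation at 30 °C; 1 = growth at the plate median or of vehicle wells; lower values mean less growth of the strain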
Conditions: S. cerevisiae deletion strains, growth OD

Measured: normalized growth

O=c1c(O)cc([C@H]2Oc3cc(O)cc(O)c3C[C@H]2O)cc2c([C@H]3Oc4cc(O)cc(O)c4C[C@H]3O)cc(O)c(O)c12
active: locus YJL129C, strain trk1, stronger effect = lower value 1.14 [resistant]
inactive: locus YAL013W, strain DEP1, stronger effect = lower value 1.01 | locus YAL021C, strain ccr4, stronger effect = lower value 1.01 | locus YAL026C, strain drs2, stronger effect = lower value 1.04 | locus YAL030W, strain snc1, stronger effect = lower value 1.04 | locus YBL061C, strain skt5, stronger effect = lower value 1.03 | locus YBR009C, strain hhf1, stronger effect = lower value 1.04 | locus YBR021W, strain FUR4, stronger effect = lower value 1.01 | locus YBR023C, strain chs3, stronger effect = lower value 1.02 | locus YBR171W, strain sec66, stronger effect = lower value 1.06 | locus YBR229C, strain ROT2, stronger effect = lower value 0.998 | locus YBR231C, strain swc5, stronger effect = lower value 1.02 | locus YBR279W, strain paf1, stronger effect = lower value 1.02 | locus YCL011C, strain gbp2, stronger effect = lower value 1.04 | locus YCL016C, strain dcc1, stronger effect = lower value 1.02 | locus YCL029C, strain bik1, stronger effect = lower value 0.998 | locus YCL069W, strain vba3, stronger effect = lower value 1.03 | locus YCR088W, strain abp1, stronger effect = lower value 1.04 | locus YDL005C, strain med2, stronger effect = lower value 1.05 | locus YDL035C, strain GPR1, stronger effect = lower value 1.03 | locus YDL040C, strain nat1, stronger effect = lower value 1.04 | locus YDL074C, strain BRE1, stronger effect = lower value 1.04 | locus YDL101C, strain DUN1, stronger effect = lower value 1.02 | locus YDL185W, strain tfp1, stronger effect = lower value 1.01 | locus YDL192W, strain arf1, stronger effect = lower value 1 | locus YDR001C, strain nth1, stronger effect = lower value 1.03 | locus YDR069C, strain doa4, stronger effect = lower value 0.995 | locus YDR101C, strain arx1, stronger effect = lower value 1.02 | locus YDR137W, strain rgp1, stronger effect = lower value 1.03 | locus YDR159W, strain sac3, stronger effect = lower value 1.1 | locus YDR162C, strain NBP2, stronger effect = lower value 1.03 | locus YDR195W, strain ref2 1.04 | locus YDR297W, strain sur2, stronger effect = lower value 1.02 | locus YDR318W, strain mcm21, stronger effect = lower value 1.02 | locus YDR334W, strain swr1, stronger effect = lower value 1.03 | locus YDR335W, strain msn5, stronger effect = lower value 1.02 | locus YDR388W, stronger effect = lower value 0.995 | locus YDR392W, strain spt3, stronger effect = lower value 1.03 | locus YDR502C, strain sam2, stronger effect = lower value 1.03 | locus YEL003W, strain gim4, stronger effect = lower value 1.03 | locus YEL037C, strain rad23, stronger effect = lower value 1.02 | locus YEL061C, strain CIN8 (second series), stronger effect = lower value 1.04 | locus YEL061C, strain CIN8, stronger effect = lower value 1.01 | locus YER015W, strain faa2, stronger effect = lower value 1.01 | locus YER016W, strain bim1, stronger effect = lower value 1.04 | locus YER110C, stronger effect = lower value 1.03 | locus YER111C, strain swi4, stronger effect = lower value 1.01 | locus YER155C, strain BEM2 (second series), stronger effect = lower value 1.08 | locus YER155C, strain BEM2, stronger effect = lower value 1.05 | locus YER167W, strain BCK2, stronger effect = lower value 1.02 | locus YFR010W, strain ubp6, stronger effect = lower value 1.03 | locus YGL078C, strain dbp3, stronger effect = lower value 1.01 | locus YGL086W, strain mad1, stronger effect = lower value 1.02 | locus YGL167C, strain pmr1, stronger effect = lower value 1.03 | locus YGL173C, strain kem1, stronger effect = lower value 1.03 | locus YGL227W, strain vid30, stronger effect = lower value 1.05 | locus YGL240W, strain doc1, stronger effect = lower value 1.06 | locus YGL248W, strain PDE1, stronger effect = lower value 0.998 | locus YGL253W, strain hxk2, stronger effect = lower value 1.05 | locus YGR135W, strain pre9, stronger effect = lower value 1.01 | locus YGR252W, strain gcn5, stronger effect = lower value 1.01 | locus YHR013C, strain ard1, stronger effect = lower value 1.05 | locus YHR027C, strain rpn1, stronger effect = lower value 1.02 | locus YHR030C, strain SLT2, stronger effect = lower value 0.985 | locus YHR079C, strain IRE1 (second series), stronger effect = lower value 1.02 | locus YHR079C, strain IRE1, stronger effect = lower value 0.999 | locus YHR094C, strain hxt1, stronger effect = lower value 1.02 | locus YHR129C, strain ARP1, stronger effect = lower value 1.01 | locus YHR142W, strain chs7, stronger effect = lower value 1.05 | locus YHR200W, strain rpn10, stronger effect = lower value 0.994 | locus YIL066C, strain RNR3, stronger effect = lower value 1.02 | locus YIL073C, strain SPO22, stronger effect = lower value 1.1 | locus YIL125W, strain kgd1, stronger effect = lower value 1.02 | locus YIR030C, strain dcg1, stronger effect = lower value 1.01 | locus YJL092W, strain hpr5, stronger effect = lower value 1.03 | locus YJL095W, strain BCK1 (second series), stronger effect = lower value 1.02 | locus YJL095W, strain BCK1, stronger effect = lower value 0.995 and 1.01 | locus YJL115W, strain asf1, stronger effect = lower value 1.05 | locus YJL134W, strain LCB3, stronger effect = lower value 1.02 | locus YJL154C, strain vps35, stronger effect = lower value 1.04 | locus YJL164C, strain tpk1, stronger effect = lower value 1.01 | locus YJL166W, strain qcr8, stronger effect = lower value 1.05 | locus YJL168C, strain set2, stronger effect = lower value 1.02 | locus YJL187C, strain SWE1 (second series), stronger effect = lower value 0.997 | locus YJR043C, strain POL32, stronger effect = lower value 1.03
